# Data from PubChem BioAssay (EPA / NIEHS).
# Inconclusive results are not listed. Calls of active or inactive are those of the source. The calls were made as follows, unless noted: active = hit-call score of the fitted dose curve at least 0.9, where 1 is the maximum; inactive = score below 0.9.
# Key:
# [1] = CCTE_Shafer_MEA_acute_burst_number: CCTE's Neural Acute Assay for Single-Electrode Bursts, Shafer Lab (AID 2284013)
# How it was run: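 Burst totals were derived with adaptive spike detection (8x rms threshold) on filtered signals from rat cortical cultures; change relative to pre-treatment baseline after 40-min compound exposure (0.03-40 uM) was fitted in the negative direction against DMSO.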
# [2] = CCTE_Shafer_MEA_acute_burst_duration_mean: CCTE's Neural Acute Assay for Mean Burst Duration, Shafer Lab (AID 2284014);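 also: hits are decreases in mean burst duration relative to DMSO controls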
# How it was run: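 Acute exposure of mature rat cortical networks (DIV 13 or 15) grown on microelectrode arrays to 0.03-40 uM compound. Mean burst duration compared with the 40-min pre-dose baseline over a 40-min post-dose recording at 37 C.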
# [3] = CCTE_Shafer_MEA_acute_per_burst_spike_number_mean: CCTE's Neural Acute Assay for Average Number of Spikes Per Burst, Shafer Lab (AID 2284015);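 also: hits are decreases in mean spikes per burst versus baseline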
# How it was run: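 Read-out: percent change in mean spikes per burst, each well's post-exposure 40-min recording versus its own 40-min baseline. Rat cortical cultures, DIV 13 or 15, compounds 0.03-40 uM; DMSO is negative control, loss-of-signal fitting.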
# [4] = CCTE_Shafer_MEA_acute_interburst_interval_mean: CCTE's Neural Acute Assay for Mean Interburst Interval, Shafer Lab (AID 2284016);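 also: percent change of mean interburst interval versus each well's own pre-dose baseline; curves fitted for decrease in interburst interval relative to DMSO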
# How it was run: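 Rat cortical cultures, DIV 13/15; 20 min equilibration, 40 min baseline, compound 0.03-40 uM, 40 min re-recording, 37 C. Spikes detected at 8x rms noise (300-5000 Hz band-pass). Endpoint: % change in interburst interval, fitted in loss direction vs DMSO.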
# [5] = CCTE_Shafer_MEA_acute_burst_percentage_mean: CCTE's Neural Acute Assay for Percentage of Spikes in a Burst, Shafer Lab (AID 2284017);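 also: curve fitted for loss of signal so potency reflects decreased burst percentage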
# How it was run: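 Rat cortical cultures, DIV 13/15, 37 C. Spikes detected at 8x rms noise (300-5000 Hz band-pass). Burst spikes/total spikes averaged across electrodes per well; % change post- vs pre-treatment (40 min each), loss-of-signal fit vs DMSO.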
# [6] = CCTE_Shafer_MEA_acute_burst_percentage_std: CCTE's Neural Acute Assay for Standard Deviation of Burst Percentage, Shafer Lab (AID 2284018);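 also: fitted in the negative direction so actives lower burst percentage SD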
# How it was run: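 Primary rat cortical neurons on 16-electrode MEA wells were recorded 40 min at baseline (DIV 13 or 15), then 40 min after compound (0.03-40 uM), at 37 C. Well value is SD across electrodes of spikes-in-bursts/total spikes; endpoint is percent change, DMSO-referenced.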
# [7] = CCTE_Shafer_MEA_acute_per_network_burst_electrodes_number_mean: CCTE's Neural Acute Assay for Mean Number of Electrodes in a Network Burst, Shafer Lab (AID 2284021);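 also: curves fitted for decreases only so hits reduce electrodes per burst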
# How it was run: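 Cultures of rat cortex neurons were exposed on DIV 13 or 15 to compounds at 0.03-40 uM in at least three wells each. Activity over 40 min before and 40 min after exposure at 37 C gave the percent change in electrodes per network burst.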
# [8] = CCTE_Shafer_MEA_acute_network_burst_percentage: CCTE's Neural Acute Assay for Percentage of Network Bursts, Shafer Lab (AID 2284022);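 also: curves fitted for loss so actives lower network burst percentage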
# How it was run: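 Cortical neurons from rat were grown over microelectrode arrays and used on day 13 or 15 in vitro. Wells with at least 10 active electrodes received test chemical at 0.03-40 uM. Activity during 40 min of exposure was compared with the preceding 40-min baseline.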
# [9] = CCTE_Shafer_MEA_acute_cross_correlation_HWHM: CCTE's Neural Acute Assay for Cross Correlation at Half Width at Half Maximum, Shafer Lab (AID 2284026);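 also: percent change per well from pre-dose baseline in spike cross-correlogram half width; hits are a decrease in cross-correlogram half width relative to DMSO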
# How it was run: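 Primary cortex (rat), MEA, DIV 13/15; compound 0.03-40 uM; 40 min pre + 40 min post at 37 C; spike threshold 8x rms; wells need ≥10 active electrodes; endpoint = % change in cross-correlogram HWHM vs baseline, DMSO negative control.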
# [10] = CCTE_Shafer_MEA_acute_synchrony_index: CCTE's Neural Acute Assay for Synchrony, Shafer Lab (AID 2284027);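 also: network synchrony index of spontaneous spiking in primary rat cortical neurons on MEAs; fitted for loss of signal so actives lower synchrony relative to DMSO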
# How it was run: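 The synchrony index is taken as percent change per well between a 40 min baseline and a 40 min recording with compound (0.03–40 uM), at 37C. Rat cortical cultures on multiwell MEAs at DIV 13 or 15, spike threshold 8× rms noise.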
# [11] = CCTE_Shafer_MEA_acute_AB: CCTE's Alamar Blue Assay for Cytotoxicity in the Neural Acute Assay, Shafer Lab (AID 2284069; active = hit-call score of the fitted dose curve at least 0.9, where 1 is the maximum;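 also: active compounds lower the viability signal compared with DMSO wells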)
# How it was run: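 Metabolic activity in chemically exposed rat cortical neurons (MEA cultures, day 13/15 post-plating) measured via CellTiter Blue resazurin reduction, 544/590 nm fluorescence; fitted relative to DMSO, with signal loss indicating reduced viability.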
# [12] = CCTE_Shafer_MEA_acute_LDH: CCTE's Lactate Dehydrogenase Assay for Cytotoxicity in the Neural Acute Assay, Shafer Lab (AID 2284086; active = hit-call score of the fitted dose curve at least 0.9, where 1 is the maximum;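 also: active means LDH release rises above DMSO vehicle level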)
# How it was run: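 LDH released during 40 min compound exposure of primary rat cortical cultures, quantified by absorbance at 490 nm in collected medium. Fitting direction positive versus DMSO vehicle.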
# [13] = read-out: Monokine induced gamma interferon (MIG), CXCL9 (gene 4283); assay: BSK_KF3CT_MIG: BioMAP Diversity Plus: KF3CT Assay for Monokine induced gamma interferon (MIG) Biomarker Activity (AID 2284248); settings: primary human keratinocytes with fibroblasts
# How it was run: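 The assay uses a co-culture of human keratinocytes and foreskin fibroblasts. Measurement occurs 24 hours after dosing, with MIG detected by ELISA and the DMSO control as baseline.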
# [14] = read-out: Collagen I, COL1A1 (gene 1277); assay: BSK_hDFCGF_CollagenI: BioMAP Diversity Plus: hDFCGF Assay for Collagen I Biomarker Activity (AID 2284250); settings: primary human foreskin fibroblasts
# How it was run: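 Collagen I quantified by ELISA 24 h after chemical dosing of human dermal fibroblast primary cells, with parallel SRB staining (0.1%, TCA-fixed, 560 nm) for overt cytotoxicity.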
# [15] = read-out: Interferon-inducible T-cell alpha chemoattractant (ITAC), CXCL11 (gene 6373); assay: BSK_hDFCGF_ITAC: BioMAP Diversity Plus: hDFCGF Assay for Interferon-inducible T-cell alpha chemoattractant (ITAC) Biomarker Activity (AID 2284251); settings: primary human foreskin fibroblasts
# How it was run: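 Chemical dosing of primary human foreskin fibroblast cultures preceded ELISA measurement of I-TAC at 24 h. Response was analysed in the positive direction using DMSO as baseline, while parallel SRB staining measured cytotoxicity.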
# [16] = read-out: Plasminogen activator inhibitor-1 (PAI1), SERPINE1 (gene 5054); assay: BSK_KF3CT_PAI1: BioMAP Diversity Plus: KF3CT Assay for Plasminogen activator inhibitor-1 (PAI1) Biomarker Activity (AID 2284252); settings: primary human keratinocytes with fibroblasts
# How it was run: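 PAI-1 levels quantified by ELISA after 24 h compound exposure of primary human skin keratinocytes co-cultured with fibroblasts. Activity is the gain relative to DMSO; cytotoxicity tracked in parallel cultures via SRB staining.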
# [17] = read-out: Interleukin-8 (IL8), CXCL8 (gene 3576); assay: BSK_KF3CT_IL8: BioMAP Diversity Plus: KF3CT Assay for Interleukin-8 (IL8) Biomarker Activity (AID 2284254); settings: primary human keratinocytes with fibroblasts
# How it was run: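 ELISA detection of IL-8 from a human skin co-culture, keratinocytes with foreskin fibroblasts, at 24 h following chemical exposure, with gain of signal scored against DMSO controls.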
# [18] = read-out: Intercellular Adhesion Molecule 1 (ICAM1), ICAM1 (gene 3383); assay: BSK_BE3C_ICAM1: BioMAP Diversity Plus: BE3C Assay for Intercellular Adhesion Molecule 1 (ICAM1) Biomarker Activity (AID 2284278); settings: primary human bronchial epithelial cells;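 also: cell-surface ICAM-1 protein level quantified by ELISA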
# How it was run: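 ICAM-1 quantified by ELISA and fitted against DMSO baseline, 24 h post-dosing in BE3C cultures of primary human lung bronchial epithelial cells. Cytotoxicity checked in parallel cultures by total protein SRB staining.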
# [19] = read-out: Interferon-inducible T-cell alpha chemoattractant (ITAC), CXCL11 (gene 6373); assay: BSK_BE3C_ITAC: BioMAP Diversity Plus: BE3C Assay for Interferon-inducible T-cell alpha chemoattractant (ITAC) Biomarker Activity (AID 2284279); settings: primary human bronchial epithelial cells
# How it was run: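 BE3C cells (human primary bronchial epithelium), 24 h compound exposure, I-TAC by ELISA, DMSO = negative control/baseline, positive fitting direction.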
# [20] = read-out: Interleukin-8 (IL8), CXCL8 (gene 3576); assay: BSK_BE3C_IL8: BioMAP Diversity Plus: BE3C Assay for Interleukin-8 (IL8) Biomarker Activity (AID 2284280); settings: primary human bronchial epithelial cells
# How it was run: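 Measured at 24 h after treatment, IL-8 from human primary bronchial epithelial cells is determined by ELISA, and the response is modelled as increasing relative to DMSO negative control.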
# [21] = read-out: Epidermal growth factor receptor (EGFR), EGFR (gene 1956); assay: BSK_BE3C_EGFR: BioMAP Diversity Plus: BE3C Assay for Epidermal growth factor receptor (EGFR) Biomarker Activity (AID 2284281); settings: primary human bronchial epithelial cells
# How it was run: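 Measured 24 h after dosing in primary human bronchial epithelial cultures, EGFR was read by ELISA; gain of signal over DMSO control defined activity.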
# KRT18 (gene 3875) = assay: BSK_BE3C_Keratin818: BioMAP Diversity Plus: BE3C Assay for Keratin 818 Biomarker Activity (AID 2284282); settings: primary human bronchial epithelial cells
# How it was run: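 ELISA readout of Keratin 8/18 in human primary bronchial epithelial cultures after 24 h chemical exposure, DMSO baseline. Parallel SRB staining (0.1%, TCA-fixed, 560 nm) served as cytotoxicity check.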
# [22] = read-out: Matrix Metallopeptidase 9 (MMP9), MMP9 (gene 4318); assay: BSK_BE3C_MMP9: BioMAP Diversity Plus: BE3C Assay for Matrix Metallopeptidase 9 (MMP9) Biomarker Activity (AID 2284283); settings: primary human bronchial epithelial cells
# How it was run: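 Cells were dosed, incubated 24 h, then assayed for MMP-9 by ELISA; activity was fitted upward against DMSO. The system used human lung primary bronchial epithelial cells, with SRB total-protein staining run alongside for cytotoxicity.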
# [23] = read-out: Plasminogen activator inhibitor-1 (PAI1), SERPINE1 (gene 5054); assay: BSK_CASM3C_PAI1: BioMAP Diversity Plus: CASM3C Assay for Plasminogen activator inhibitor-1 (PAI1) Biomarker Activity (AID 2284284); settings: primary human coronary artery smooth muscle cells;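 also: PAI-1 protein level measured by ELISA 24 h after dosing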
# [24] = read-out: Monocyte Chemoattractant Protein-1 (MCP1), CCL2 (gene 6347); assay: BSK_hDFCGF_MCP1: BioMAP Diversity Plus: hDFCGF Assay for Monocyte Chemoattractant Protein-1 (MCP1) Biomarker Activity (AID 2284285); settings: primary human foreskin fibroblasts
# How it was run: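 MCP-1 ELISA readout was taken 24 hours after dosing primary human dermal fibroblasts in the hDFCGF system, with DMSO as baseline. Parallel sulforhodamine B staining of total protein tracked overt cytotoxicity.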
# [25] = read-out: Intercellular Adhesion Molecule 1 (ICAM1), ICAM1 (gene 3383); assay: BSK_hDFCGF_ICAM1: BioMAP Diversity Plus: hDFCGF Assay for Intercellular Adhesion Molecule 1 (ICAM1) Biomarker Activity (AID 2284287); settings: primary human foreskin fibroblasts
# How it was run: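 ICAM-1 ELISA readout 24 h after dosing, DMSO as baseline, in human dermal foreskin fibroblast cultures. Cytotoxicity checked in parallel wells by SRB staining (0.1% SRB, 10% TCA fixation, 560 nm).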
# [26] = read-out: TIMP metallopeptidase inhibitor 2 (TIMP2), TIMP2 (gene 7077); assay: BSK_hDFCGF_TIMP2: BioMAP Diversity Plus: hDFCGF Assay for TIMP metallopeptidase inhibitor 2 (TIMP2) Biomarker Activity (AID 2284289); settings: primary human foreskin fibroblasts
# How it was run: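 Primary human foreskin fibroblasts in the hDFCGF system, dosed for 24 h; TIMP-2 level measured by ELISA, fitted in the positive direction against DMSO; cytotoxicity checked in parallel by sulforhodamine B total protein staining.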
# [27] = read-out: Thrombomodulin, THBD (gene 7056); assay: BSK_LPS_Thrombomodulin: BioMAP Diversity Plus: LPS Assay for Thrombomodulin Biomarker Activity (AID 2284296); settings: primary human HUVEC with PBMC
# How it was run: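 Thrombomodulin on the surface of LPS-activated endothelial/PBMC co-cultures was quantified by ELISA at 24 hours post-dosing, with DMSO as baseline. Parallel SRB total-protein staining flagged overt cytotoxicity.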
# CD69, CD69 (gene 969) = assay: BSK_LPS_CD69: BioMAP Diversity Plus: LPS Assay for CD69 Biomarker Activity (AID 2284303); settings: primary human HUVEC with PBMC
# How it was run: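 CD69 surface levels were read by ELISA after 24 h chemical treatment of an LPS-stimulated HUVEC plus PBMC co-culture; positive-direction fit against DMSO vehicle.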
compound,measurement,setting,value
CCCC[N+](CCCC)(CCCC)CCCC,AC50,[1],0.00152 µM (active)
same,AC50,[2],9.59 µM (active)
same,AC50,[3],5.44 µM (active)
same,AC50,[4],9.27 µM (active)
same,AC50,[5],9.71 µM (active)
same,AC50,[6],23.2 µM (active)
same,outcome,[7],inactive
same,AC50,[8],6.81 µM (active)
same,AC50,[9],2.98 µM (active)
same,AC50,[10],9.18 µM (active)
same,outcome,[11],inactive
same,outcome,[12],inactive
same,outcome,[13],inactive
same,outcome,[14],inactive
same,outcome,[15],inactive
same,outcome,[16],inactive
same,outcome,[17],inactive
same,outcome,[18],inactive
same,outcome,[19],inactive
same,outcome,[20],inactive
same,outcome,[21],inactive
same,outcome,KRT18 (gene 3875),inactive
same,outcome,[22],inactive
same,outcome,[23],inactive
same,outcome,[24],inactive
same,outcome,[25],inactive
same,outcome,[26],inactive
same,outcome,[27],inactive
same,outcome,"CD69, CD69 (gene 969)",inactive
